# Data as given in PubChem BioAssay (NCATS).
# Records with an inconclusive call do not appear. Active and inactive are the calls of the source. The call rests on the fitted dose curve; in most records, active means well fitted cell-killing curve with a large enough effect; inconclusive means small, poorly fitted or top-dose-only effect; inactive means flat fitted curve, though single readings scatter.
# Experiment: Cell Viability - LYMP2-020 (AID 986); further: nearly all actives have a fitted effect of over 55% in size
# Conditions: series mostly up to 92.2 µM
# Excerpt: NIH Chemical Genomics Center [NCGC]
# NIH Molecular Libraries Screening Centers Network [MLSCN]
# National Institutes of Environmental Health Sciences [NIEHS]
# National Toxicology Program [NTP]
# We have developed a 1536-well cell-based assay for quantitative high throughput screening (qHTS) against a number of cell lines to determine in vitro cytotoxicity of small molecules. This particular assay uses a human lymphoblastoid cell line (LYMP2-020) purchased from Coriell Institute for Medical Research.
# NCGC Assay Protocol Summary:
# The CellTiter-Glo luminescent cell viability assay (Promega) is a homogeneous method to measure the number of viable cells in culture. The end point readout of this assay is based on quantitation of intracellular ATP, an indicator of metabolic activity, using the luciferase reaction. Luciferase catalyzes the oxidation of beetle Luciferin to oxyluciferin and light in the presence of ATP. The luminescent signal is proportional to amount of ATP present.
# Using the CellTiter-Glo luminescent cell viability assay, the amount of cellular ATP was measured in the lymphoblastoid cell line with complete culture medium following compound treatment for 24 hours. The assay was performed in opaque white Kalypsys 1536-well plates. In the screen, tetraoctylammonium bromide was used as positive control. Library compounds were measured for their ability to cause acute toxicity in the cell line, as reflected by a decrease in intracellular ATP levels, in a concentration-dependent manner. […] AC50 values were determined from concentration-response data modeled with the standard Hill equation.
# qHTS protocol for CellTiter Glo lymphoblastoid cellular assay
# [Step] [Parameter] [Value] [Description]
# 1. Reagent; 5 uL; 2500 lymphoblastoid cells/well
# 2. Time; 5 hr; 37 C incubation
# 4. Controls; 23 nL; Tetraoctylammonium bromide 6.4pM to 92 uM
# 5. Time; 24 hr; 37 C incubation
# 6. Reagent; 5 uL; CellTiter Glo reagent
# 7. Time; 30 min; Room Temperature
# 8. Detection; Luminescence; Viewlux plate reader
# Keywords: cell viability, cytotoxicity, lymphoblastoid cell line, luminescence, NTPHTS, NTPHTS_NCGC, NIEHS, DSSTox, MLSMR, MLSCN, NIH Roadmap, qHTS, NCGC
row,SMILES,outcome
1,Cc1cn([C@H]2C[C@H](N=[N+]=[N-])[C@@H](CO)O2)c(=O)[nH]c1=O,inactive
2,O=c1[nH]cc(F)c(=O)[nH]1,inactive
3,Cc1cn([C@H]2C=C[C@@H](CO)O2)c(=O)[nH]c1=O,inactive
4,NCCS(=O)(=O)O,inactive
5,N[C@@H](Cc1c[nH]c2ccc(O)cc12)C(=O)O,inactive
6,CCC1(c2ccccc2)C(=O)NCNC1=O,inactive
7,CC(C)C(=O)Nc1ccc([N+](=O)[O-])c(C(F)(F)F)c1,inactive
8,Cn1c(=O)c2c(ncn2C)n(C)c1=O,inactive
9,Cn1c(=O)c2[nH]cnc2n(C)c1=O,inactive
10,Nc1ccn([C@H]2CC[C@@H](CO)O2)c(=O)n1,inactive
11,COc1ccc2c(c1)c(CC(=O)O)c(C)n2C(=O)c1ccc(Cl)cc1,inactive
12,Nc1c2c(nc3ccccc13)CCCC2,inactive
13,NS(=O)(=O)c1cc2c(cc1Cl)NCNS2(=O)=O,inactive
14,CC(C)NCC(O)c1ccc(O)c(O)c1 (stereo not drawn),inactive
15,Clc1ccc(C(c2ccccc2Cl)C(Cl)Cl)cc1 (stereo not drawn),inactive
16,Cc1ccc(-c2cc(C(F)(F)F)nn2-c2ccc(S(N)(=O)=O)cc2)cc1,inactive
17,O=c1c(-c2ccc(O)cc2)coc2cc(O)cc(O)c12,inactive
18,COc1ccc2[nH]cc(CCNC(C)=O)c2c1,inactive
